Screening results from PubChem.
IL-1B inflam inh – inflammasome signaling inhibition, IL-1 beta readout; THP-1 LPS/ATP IL-1B secretion, AlphaLISA, 16 h; stronger effect = lower value; activity change, % at 57.5 µM; hit rate 4.7% among 360,000; AID 743279; in the data active means activity change below about -50%; inconclusive means mostly about -30% to -49%
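THP-1 cells pretreated 1 hr with compounds (up to 57.5 uM final), then stimulated with LPS (250 ng/mL final) plus ATP (1.25 mM final); secreted IL-1B measured by AlphaLISA after 16 hr, decreased signal indicating inhibition.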
DT40 TDP1 CPT – DT40-hTDP1 cell growth loss with CPT; chicken DT40 Tdp1-/-;hTDP1 cells + 20 nM CPT, ATP luminescence, 48 h; Potency, µM (top dose mostly 46.2 µM), for the others: at the highest dose activity change, negative = growth inhibition, most hits filed as inhibitors; hit rate 12% among 420,000; further: potency means the concentration at half of the fitted maximal effect; nearly all actives have a fitted effect of over 55% in size
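Cell growth measured by CellTiter-Glo luminescence after a minimum 48 h, 37 C compound exposure with 20 nM CPT in Tdp1-knockout DT40 cells stably expressing hTDP1, seeded 400/well; qHTS titration format.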
DT40 TDP1 no CPT – qHTS for Inhibitors of human tyrosyl-DNA phosphodiesterase 1 (TDP1): qHTS in cells in absence of CPT. DT40 Tdp1-/- hTDP1 cells, no CPT, ATP luminescence, 48 h. Potency, µM (series often up to 46.2 µM), for the others: top-dose activity change, negative = growth inhibition, actives largely listed as inhibitors. hit rate 15% among 420,000. AID 686978, 2013; further: potency means the concentration at half of the fitted maximal effect; nearly all actives have a fitted effect of over 55% in size
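No-CPT arm: Tdp1-/-;hTDP1 DT40 cells (400/well) plus compounds, incubated ≥48 hr at 37 °C. Readout CellTiter-Glo luminescence.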
HT1080 IDH1KD tx – toxicity to HT-1080 IDH1 knockdown cells (counter line); Potency, µM (highest dose often 46.1 µM), inactives show at the top dose activity, negative = toxicity, usual class: cytotoxic; HT-1080 IDH1 knockdown viability, ATP luminescence, 48 h; hit rate 2% among 360,000; AID 686971;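 further: potency means the concentration at half of the fitted maximal effect; 0% = DMSO wells and -100% = cell-free medium wells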
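In this qHTS, HT-1080 cells depleted of IDH1 are exposed for 48 h at 37 °C to compound titrations. Toxicity is scored from CellTiter-Glo luminescence, with DMSO as full viability and medium alone as none.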
HT1080-NT tox – kills 2HG-producing HT-1080-NT fibrosarcoma cells; HT-1080-NT fibrosarcoma viability, CellTiter-Glo ATP luminescence, 48 h; Potency, µM (titrated, usually from 46.1 µM), without a hit: at the highest dose activity, negative = less viability, most hits filed as cytotoxic; hit rate 1.6% among 360,000; AID 686970;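 further: NT is the 2HG producing partner of a matched IDH1 knockdown line; potency means the concentration at half of the fitted maximal effect; 0% = DMSO-treated cells and -100% = media-only wells without cells; nearly all actives have a fitted effect of over 55% in size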
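A 48-hour cytotoxicity screen used HT-1080-NT cells plated 2 hours before compound delivery. ATP-based CellTiter-Glo luminescence measured viability, normalized to DMSO and no-cell controls.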
An asterisk follows results filed as active; i = inactive; ? = inconclusive; . = no result given; [ ] = remark or other dose. Rows were chosen to be rich in hits. Some 19% of all compounds tested hit in one or more screens of this group. Unless noted, the call rests on the fitted dose curve; in most records, active means well fitted curve in the direction sought with a large enough effect; inconclusive means small, poorly fitted or top-dose-only effect, or another doubt; inactive means no such curve, though single readings can be large; an effect the other way counts as inactive or inconclusive. Unless noted, on the % scale 0 is the no-effect control and ±100 the full control effect.

SMILES | IL-1B inflam inh | DT40 TDP1 CPT | DT40 TDP1 no CPT | HT1080 IDH1KD tx | HT1080-NT tox
CCOC(=O)c1c(-c2ccccc2)oc2cc(Br)c(OCc3ccccc3)cc12 | . | -16.7% | -4.4% | . | .
O=C(Nc1cc(Br)ccc1O)c1cc(-c2ccc3c(c2)OCO3)on1 | 5.0 | -2.0% | -2.5% | 15.2% | 16.5%
COCCCn1c(SCC(=O)Nc2ccccc2OC)nc2c(sc3ccccc32)c1=O | . | 23.1µM* | 25.9µM* | . | .
Cc1ccc(NC(CNS(=O)(=O)c2ccc(Cl)cc2)c2ccccc2)cc1 (stereo unspecified) | ? | 20.6µM* | 23.1µM* | ? | ?
O=[N+]([O-])c1ccc(Nc2cccc3c2[nH]c2c(-c4ccccc4)nccc23)c([N+](=O)[O-])c1 | 14.2 | ? | ? | 7.7% | 4.9%
O=C(C=Cc1ccccn1)c1ccccc1 | -97.6* | 3.26µM* | 2.91µM* | 10.3µM* | ?
CCn1c(C)cc(/C=C2\NC(=O)N(Cc3ccc(Cl)cc3)C2=O)c1C | -15.2 | -14.2% | ? | ? | 0.6%
Cc1cc(C)n2nc(CNC(=O)c3ccc(Cl)cc3)nc2n1 | . | -8.3% | -4.5% | . | .
CCc1ccc(S(=O)(=O)c2nnn3c2nc(NCCNC(C)=O)c2ccccc23)cc1 | -63.7* | -0.6% | 6.1% | 5.1% | 28.7%
O=C1OC(=O)C2C3CCC(O3)C12 (stereo unspecified) | . | 10.9% | -10.1% | . | .
O=C(c1ccc2c(c1)N(Cc1ccc(Cl)cc1)C(=O)c1ccccc1S2(=O)=O)N1CCCC1 | . | 20.6µM* | 25.9µM* | . | .
NS(=O)(=O)c1cccc(NC(=O)COC(=O)Cc2ccc(S(=O)(=O)N3CCCCC3)s2)c1 | 25.2 | -0.9% | 24.6% | -0.4% | 7.6%
COc1ccc(C(=O)/C(=C\c2ccco2)N2C=CC=CC2=C(C#N)C#N)cc1 | -95.9* | 0.651µM* | 0.651µM* | 2.91µM* | ?
Cc1cc(N2CCOCC2)nc2ccc(NC(=S)NCCC(C)C)cc12 | -50.5* | 18.4µM* | 20.6µM* | ? | -6.9%
Oc1[nH]c2ccccc2c1C=Nc1ccc2c(c1)OCCO2 | -89.8* | ? | ? | 4.9% | -0.9%
OC(CNCc1ccccc1)(c1ccccc1)c1ccccc1 | -9.9 | -24.1% | ? | -11.9% | -1.5%
CCOc1ccccc1-c1cc(C(=O)N/N=C/c2ccc3c(c2)OCO3)c2ccccc2n1 | 7.7 | 11.6µM* | 9.2µM* | -20.6% | -7.4%
CCOc1cc(CNCCCN2CCOCC2)ccc1OCC(=O)NC(C)(C)C | 9.9 | 0.8% | 0.9% | 0.3% | 3.4%
COc1ccc(-c2cc(C)no2)cc1S(=O)(=O)Nc1ccccc1 | -11.9 | 25.9µM* | 9.2µM* | 16.4µM* | ?
COc1ccccc1Cn1c(=S)[nH]c2cc(C(=O)N3CCCC(C)C3)ccc2c1=O (stereo unspecified) | -26.3 | ? | ? | ? | -28.1%
COc1cccc(C2c3c(-c4cc(Cl)c(C)cc4O)n[nH]c3C(=O)N2Cc2cccnc2)c1 (stereo unspecified) | ? | ? | 16.4µM* | ? | ?
COc1ccc(Cl)cc1NC(=O)Cn1ncc2c3ccccc3n(Cc3ccccc3)c2c1=O | . | ? | 14.6µM* | . | .
COC(=O)c1ccc(Oc2nc(Nc3ccc(C)c(C)c3)nc(N(C)C)n2)cc1 | ? | 11.2µM* | 17.8µM* | ? | ?
COc1ccc(/C=N/NC(=O)c2cc(OC)c(OC)c(OC)c2)cc1CN1CCc2cc(OC)c(OC)cc2C1C (stereo unspecified) | 25.5 | ? | ? | 13µM* | ?
C/C(=N\N=C(N)N)c1ccc(Cl)cc1Cl | -92.5* | 8.2µM* | 16.4µM* | 20.6µM* | 13µM*
SMILES | IL-1B inflam inh | DT40 TDP1 CPT | DT40 TDP1 no CPT | HT1080 IDH1KD tx | HT1080-NT tox
C[N+](C)(C)CCN1CCc2ccccc21 | 0.0 | -5.8% | -18.5% | 3.6% | 12.1%
Fc1ccc2c(c1)C(c1ccncc1)=NNC(c1ccc(Cl)cc1)=N2 | -67.3* | ? | -27.2% | -9.0% | -3.7%
CCOC(=O)c1cc(-c2ccccc2)n(CCC(=O)NCCc2ccccc2)c1C | . | 20.6µM* | 16.4µM* | . | .
CCOC(=O)c1cc(-c2ccccc2)n(CCC(=O)NCc2ccccc2Cl)c1C | . | ? | 13µM* | . | .
Cc1ccc(CN(CC(O)COc2cccc3[nH]cc(C)c23)C(C)(C)C)cc1 (stereo unspecified) | -2.5 | 20.6µM* | ? | -16.7% | ?
CCOC(=O)c1c(C)oc2ncnc(N3CCN(c4ccc(C)cc4C)CC3)c12 | . | 20.6µM* | 23.1µM* | . | .
O=C(C=Cc1ccccc1)c1cc(Br)ccc1O | -22.2 | ? | ? | -0.1% | -0.9%
O=C(CCN1C(=O)C2CCCCC2C1=O)N1CCN(S(=O)(=O)c2c(F)cccc2F)CC1 (stereo unspecified) | -1.7 | -7.6% | -2.5% | 17.3% | 21.1%
COc1ccccc1NC(=O)COC(=O)c1cc2ccccc2cc1O | 24.3 | -21.5% | 0.4% | 0.9% | -8.8%[9.24 µM]
CC1CN(C(=S)Nc2ccccc2C(F)(F)F)CC(C)O1 (stereo unspecified) | i | 3.2% | 5.5% | -1.2% | -1.7%
COc1ccc(C(=O)NCc2nnc(SCC(=O)N3CCCC3)o2)cc1OC | -55.4* | 11.8% | 10.9% | 14.0% | 5.6%
CCOc1ccc(OCC)c(NC(=O)Cn2ncc3c4ccccc4n(Cc4ccccc4)c3c2=O)c1 | . | -8.6% | -22.1% | . | .
Cc1cc(-n2c(C)cc(C(=O)COc3ccc(Cl)cc3C(N)=O)c2C)no1 | 48.1 | ? | ? | 6.2% | -0.3%
CC1CN(c2nc3ccccc3nc2NS(=O)(=O)c2ccccc2)CC(C)O1 (stereo unspecified) | 12.1 | -14.3% | -7.7% | -1.6% | -5.4%
Cc1ccc(Cn2c(NS(=O)(=O)c3ccccc3)nc3ccccc32)cc1 | -28.2 | -12.8% | ? | -12.5% | -6.5%
O=C1c2oc3ccc(Cl)cc3c(=O)c2C(c2ccccn2)N1CCCN1CCOCC1 (stereo unspecified) | 11.6 | 23.1µM* | 29.1µM* | 6.6% | 6.3%
COc1cc(/C=C/C(=O)OCC(=O)Nc2cc(S(=O)(=O)N3CCCCC3)ccc2C)ccc1O | 14.0 | ? | ? | -7.7% | -13.7%
COc1cc(=O)n2c(c1C(=O)NCc1ccco1)CCN(C(=O)c1ccccc1-c1ncc[nH]1)CC2 | . | 22.5% | -2.1% | . | .
CCc1ccc(NC(=O)CN2C(=O)C3(SCC(=O)N3c3ccccc3)c3ccccc32)cc1 (stereo unspecified) | . | 20.6µM* | ? | . | .
Cc1c(O)c(CN2CCCC2)cc2c3c(c(=O)oc12)CCC3 | 7.0 | 0.4% | -5.8% | -1.0% | 9.0%
CC(CCC(=O)O)C1CCC2C3CC(O)[C@@H]4CC(O)CC[C@]4(C)C3CC[C@@]12C (stereo partly specified) | . | 4.1% | -9.2% | . | .
Cc1cc(OCc2nc(N)nc(N)c2-c2ccc(Cl)c(Cl)c2)ccc1[N+](=O)[O-] | -52.6* | 0.581µM* | 0.13µM* | 0.82µM* | ?
CC(=O)Nc1ccc(/C=C/c2nc3ccccc3s2)cc1 | . | ? | 11.2µM* | . | .
